# Article PMC4081100, “A DNA-binding-site landscape and regulatory network analysis for NAC transcription factors in Arabidopsis thaliana”
# Assays:
# Assay in all cases: universal protein binding microarray (PBM); transcription factors of Arabidopsis thaliana; high values mean tight binding
# GST-VND7 NAC domain = target: T1, GST-VND7 NAC domain (Arabidopsis thaliana, UniProt Q9C8W9 9-158); conditions: protein: recombinant; tags: GST; chain copies: 2; dsDNA, one strand shown
# T1 sequence: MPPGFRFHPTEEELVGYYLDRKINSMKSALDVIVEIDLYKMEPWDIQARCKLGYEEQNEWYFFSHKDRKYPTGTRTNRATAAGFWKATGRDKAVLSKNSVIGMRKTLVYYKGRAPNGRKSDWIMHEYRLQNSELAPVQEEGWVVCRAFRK
# Summary of the method: (§1)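 Each value is a normalised enrichment score (E-score) describing binding. The GST-tagged proteins, NAC-domain, full-length or DNA-binding-domain, were induced in cells (zinc-finger proteins with zinc acetate added) and purified on glutathione–Sepharose 4B. They were applied at 200 to 500 nM final, in duplicate, to double-stranded custom all-10-mer Agilent 4 × 180K arrays, and gapped and ungapped 8-mers were scored.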
# GST-WRKY1(266-371) = GST-WRKY1(266-371) (Arabidopsis thaliana, UniProt Q9SI37 266-371); conditions: protein: recombinant; tags: GST; dsDNA, one strand shown
# Summary of the method: as §1
# GST-ANAC092(1-176) = target: T2, GST-ANAC092(1-176) (Arabidopsis thaliana, UniProt Q9FKA0 1-176); conditions: protein: recombinant; tags: GST; chain copies: 2; dsDNA, one strand shown
# T2 sequence: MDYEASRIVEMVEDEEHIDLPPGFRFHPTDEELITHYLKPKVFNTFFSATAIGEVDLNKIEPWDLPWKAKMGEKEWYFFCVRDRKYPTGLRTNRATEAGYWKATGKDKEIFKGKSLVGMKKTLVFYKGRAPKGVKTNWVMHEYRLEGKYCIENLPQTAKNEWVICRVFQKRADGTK
# Summary of the method: as §1
# GST-NTL6(1-168) = GST-NTL6(1-168) (Arabidopsis thaliana, UniProt Q9SCK6 1-168); conditions: protein: recombinant; tags: GST; chain copies: 2; dsDNA, one strand shown
# Summary of the method: as §1
# GST-ANAC019 NAC domain = target: T3, GST-ANAC019 NAC domain (Arabidopsis thaliana, UniProt Q9C932 14-162); conditions: protein: recombinant; tags: GST; chain copies: 2; dsDNA, one strand shown
# T3 sequence: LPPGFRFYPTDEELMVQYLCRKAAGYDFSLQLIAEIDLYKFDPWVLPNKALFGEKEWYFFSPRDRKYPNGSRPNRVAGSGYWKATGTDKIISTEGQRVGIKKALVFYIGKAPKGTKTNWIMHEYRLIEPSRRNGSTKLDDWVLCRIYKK
# Summary of the method: as §1
# GST-ATAF1 NAC domain = target: T4, GST-ATAF1 NAC domain (Arabidopsis thaliana, UniProt Q39013 7-158); conditions: protein: recombinant; tags: GST; chain copies: 2; dsDNA, one strand shown
# T4 sequence: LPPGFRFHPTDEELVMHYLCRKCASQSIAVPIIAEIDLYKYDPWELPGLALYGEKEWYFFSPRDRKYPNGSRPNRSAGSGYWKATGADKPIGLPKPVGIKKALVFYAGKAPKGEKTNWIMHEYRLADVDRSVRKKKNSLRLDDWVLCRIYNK
# Summary of the method: as §1
# [1] = target: T5, GST-ANAC092(1-285) full length (Arabidopsis thaliana, UniProt Q9FKA0 1-285); conditions: protein: recombinant; tags: GST; chain copies: 2; dsDNA, one strand shown
# T5 sequence: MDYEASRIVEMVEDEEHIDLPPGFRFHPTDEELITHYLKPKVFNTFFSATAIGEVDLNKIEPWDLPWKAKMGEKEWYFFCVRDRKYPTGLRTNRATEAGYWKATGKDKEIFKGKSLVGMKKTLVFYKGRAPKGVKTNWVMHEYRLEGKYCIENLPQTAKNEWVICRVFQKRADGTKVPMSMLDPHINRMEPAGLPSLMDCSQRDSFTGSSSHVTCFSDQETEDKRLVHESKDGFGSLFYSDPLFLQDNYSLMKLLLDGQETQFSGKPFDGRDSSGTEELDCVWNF
# Summary of the method: as §1
# GST-NST2(1-184) = target: T6, GST-NST2(1-184) (Arabidopsis thaliana, UniProt Q9M274 1-184); conditions: protein: recombinant; tags: GST; chain copies: 2; dsDNA, one strand shown
# T6 sequence: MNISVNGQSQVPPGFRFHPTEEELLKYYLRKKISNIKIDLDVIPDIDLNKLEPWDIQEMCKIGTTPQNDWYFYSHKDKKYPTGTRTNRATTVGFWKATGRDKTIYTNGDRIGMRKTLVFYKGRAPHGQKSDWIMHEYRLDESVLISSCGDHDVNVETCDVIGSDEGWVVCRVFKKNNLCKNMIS
# Summary of the method: as §1
# GST-NTL8 NAC domain = target: T7, GST-NTL8 NAC domain (Arabidopsis thaliana, UniProt Q9XIN7 14-156); conditions: protein: recombinant; tags: GST; chain copies: 2; dsDNA, one strand shown
# T7 sequence: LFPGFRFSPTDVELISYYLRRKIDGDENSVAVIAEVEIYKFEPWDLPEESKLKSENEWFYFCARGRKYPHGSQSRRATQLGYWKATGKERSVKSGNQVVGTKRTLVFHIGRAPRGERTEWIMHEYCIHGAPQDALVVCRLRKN
# Summary of the method: as §1
# GST-VND3 NAC domain = target: T8, GST-VND3 NAC domain (Arabidopsis thaliana, UniProt Q9FH59 12-162); conditions: protein: recombinant; tags: GST; chain copies: 2; dsDNA, one strand shown
# T8 sequence: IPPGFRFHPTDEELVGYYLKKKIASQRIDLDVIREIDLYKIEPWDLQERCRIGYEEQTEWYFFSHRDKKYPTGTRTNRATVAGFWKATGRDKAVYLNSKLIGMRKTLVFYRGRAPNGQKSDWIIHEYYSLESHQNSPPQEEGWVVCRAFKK
# Summary of the method: as §1
# GST-ANAC055(1-171) = target: T9, GST-ANAC055(1-171) (Arabidopsis thaliana, UniProt Q9LDY8 1-171); conditions: protein: recombinant; tags: GST; chain copies: 2; dsDNA, one strand shown
# T9 sequence: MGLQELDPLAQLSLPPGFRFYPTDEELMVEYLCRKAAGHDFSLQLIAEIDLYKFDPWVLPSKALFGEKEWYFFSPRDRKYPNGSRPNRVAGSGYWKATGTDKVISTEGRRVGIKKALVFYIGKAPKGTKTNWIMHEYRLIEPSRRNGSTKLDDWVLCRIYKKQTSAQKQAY
# Summary of the method: as §1
# GST-NAP(1-166) = target: T10, GST-NAP(1-166) (Arabidopsis thaliana, UniProt O49255 1-166); conditions: protein: recombinant; tags: GST; chain copies: 2; dsDNA, one strand shown
# T10 sequence: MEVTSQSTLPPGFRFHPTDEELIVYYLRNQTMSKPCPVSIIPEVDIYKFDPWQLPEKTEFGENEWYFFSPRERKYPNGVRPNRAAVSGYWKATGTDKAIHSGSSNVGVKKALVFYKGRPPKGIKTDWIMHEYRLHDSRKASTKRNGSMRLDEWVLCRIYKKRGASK
# Summary of the method: as §1
# Chain of GST-WRKY1(266-371) (Q9SI37 266-371): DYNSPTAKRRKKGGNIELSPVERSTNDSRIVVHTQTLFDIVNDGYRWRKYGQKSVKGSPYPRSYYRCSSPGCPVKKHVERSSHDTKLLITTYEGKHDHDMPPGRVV
# Chain of GST-NTL6(1-168) (Q9SCK6 1-168): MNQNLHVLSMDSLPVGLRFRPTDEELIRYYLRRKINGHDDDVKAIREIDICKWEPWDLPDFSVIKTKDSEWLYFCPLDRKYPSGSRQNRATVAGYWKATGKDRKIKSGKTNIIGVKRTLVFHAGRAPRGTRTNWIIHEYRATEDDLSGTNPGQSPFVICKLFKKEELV
sequence,measurement,setting,value
AGGTCAGC,binding signal,GST-VND7 NAC domain,0.078 E-score
same,binding signal,GST-WRKY1(266-371),0.451 E-score
AGGGAAAT,binding signal,GST-ANAC092(1-176),0.137 E-score
same,binding signal,GST-NTL6(1-168),0.0669 E-score
same,binding signal,GST-ANAC019 NAC domain,0.0765 E-score
same,binding signal,GST-ATAF1 NAC domain,0.112 E-score
same,binding signal,[1],0.106 E-score
same,binding signal,GST-NST2(1-184),0.0566 E-score
same,binding signal,GST-NTL8 NAC domain,0.406 E-score
same,binding signal,GST-VND3 NAC domain,0.0592 E-score
GTCAATAA,binding signal,GST-NTL6(1-168),0.109 E-score
same,binding signal,GST-ANAC055(1-171),0.134 E-score
same,binding signal,GST-ATAF1 NAC domain,0.135 E-score
same,binding signal,GST-NAP(1-166),0.122 E-score
same,binding signal,GST-NST2(1-184),0.118 E-score
same,binding signal,GST-VND7 NAC domain,0.112 E-score
same,binding signal,GST-WRKY1(266-371),0.457 E-score
CGGGTCAG,binding signal,GST-WRKY1(266-371),0.408 E-score
GAAGTCAA,binding signal,GST-NTL6(1-168),0.104 E-score
same,binding signal,GST-ANAC019 NAC domain,0.0675 E-score
same,binding signal,GST-ATAF1 NAC domain,0.0967 E-score
same,binding signal,GST-NTL8 NAC domain,0.0673 E-score
same,binding signal,GST-VND7 NAC domain,0.0707 E-score
same,binding signal,GST-WRKY1(266-371),0.482 E-score
ATTGACTG,binding signal,GST-NTL6(1-168),0.071 E-score
same,binding signal,GST-ATAF1 NAC domain,0.0846 E-score
same,binding signal,GST-NST2(1-184),0.0623 E-score
same,binding signal,GST-NTL8 NAC domain,0.0613 E-score
same,binding signal,GST-VND7 NAC domain,0.05 E-score
same,binding signal,GST-WRKY1(266-371),0.465 E-score
ATGTTGAC,binding signal,GST-ATAF1 NAC domain,0.0521 E-score
same,binding signal,GST-VND3 NAC domain,0.0635 E-score
same,binding signal,GST-WRKY1(266-371),0.474 E-score
AGTCAAAG,binding signal,GST-NTL8 NAC domain,0.0881 E-score
same,binding signal,GST-VND7 NAC domain,0.0935 E-score
same,binding signal,GST-WRKY1(266-371),0.486 E-score
ATTTTGAC,binding signal,GST-ATAF1 NAC domain,0.15 E-score
same,binding signal,[1],0.0617 E-score
same,binding signal,GST-NST2(1-184),0.0826 E-score
same,binding signal,GST-VND3 NAC domain,0.101 E-score
same,binding signal,GST-WRKY1(266-371),0.461 E-score
AAGGTCAG,binding signal,GST-ATAF1 NAC domain,0.0646 E-score
same,binding signal,GST-NTL8 NAC domain,0.0579 E-score
same,binding signal,GST-VND3 NAC domain,0.0582 E-score
same,binding signal,GST-WRKY1(266-371),0.425 E-score
AATTGACC,binding signal,GST-ANAC055(1-171),0.0684 E-score
same,binding signal,GST-ATAF1 NAC domain,0.176 E-score
same,binding signal,GST-NST2(1-184),0.0795 E-score
same,binding signal,GST-NTL8 NAC domain,0.0822 E-score
same,binding signal,GST-VND3 NAC domain,0.115 E-score
same,binding signal,GST-WRKY1(266-371),0.47 E-score
ACTCTGAC,binding signal,GST-WRKY1(266-371),0.437 E-score
AGGGTAAT,binding signal,GST-ANAC092(1-176),0.113 E-score
same,binding signal,GST-NTL6(1-168),0.143 E-score
same,binding signal,GST-ANAC019 NAC domain,0.116 E-score
same,binding signal,GST-ANAC055(1-171),0.17 E-score
same,binding signal,GST-ATAF1 NAC domain,0.114 E-score
same,binding signal,[1],0.108 E-score
same,binding signal,GST-NST2(1-184),0.0716 E-score
same,binding signal,GST-NTL8 NAC domain,0.441 E-score
same,binding signal,GST-VND3 NAC domain,0.121 E-score
AGGAAACT,binding signal,GST-ANAC092(1-176),0.174 E-score
same,binding signal,GST-NTL6(1-168),0.227 E-score
same,binding signal,GST-ANAC055(1-171),0.0635 E-score
same,binding signal,GST-ATAF1 NAC domain,0.0874 E-score
same,binding signal,[1],0.186 E-score
same,binding signal,GST-NAP(1-166),0.0881 E-score
same,binding signal,GST-NST2(1-184),0.125 E-score
same,binding signal,GST-NTL8 NAC domain,0.426 E-score
same,binding signal,GST-VND7 NAC domain,0.131 E-score
ATTAGTCA,binding signal,GST-ANAC055(1-171),0.0956 E-score
same,binding signal,GST-ATAF1 NAC domain,0.109 E-score
same,binding signal,GST-VND3 NAC domain,0.135 E-score
same,binding signal,GST-WRKY1(266-371),0.404 E-score
CATTTGAC,binding signal,GST-ANAC055(1-171),0.0579 E-score
same,binding signal,GST-ATAF1 NAC domain,0.0746 E-score
same,binding signal,GST-NST2(1-184),0.0611 E-score
same,binding signal,GST-VND3 NAC domain,0.105 E-score
same,binding signal,GST-WRKY1(266-371),0.462 E-score
CATTGACG,binding signal,[1],0.149 E-score
same,binding signal,GST-VND3 NAC domain,0.08 E-score
same,binding signal,GST-WRKY1(266-371),0.411 E-score
CTGACCAG,binding signal,GST-WRKY1(266-371),0.444 E-score
